Source: PubChem BioAssay (NCATS)
Inconclusive results are not listed. A number with no mark means an inactive call. Calls of active or inactive are those of the source. Calls come from the whole dose curve; as a rule, active = well fitted inhibition curve with a large enough effect; inconclusive = small, poorly fitted or top-dose-only effect; inactive = flat fitted curve, though single readings scatter.

Assay: P-glycoprotein substrates identified in KB-8-5-11 adenocarcinoma cell line, qHTS therapeutic library screen (AID 1346987); note: nearly all actives have a fitted effect of over 65% in size
Details: KB-8-5-11 (P-gp overexpressing) viability, CellTiter-Glo, 72 h; series mostly up to 44.5 µM; activity change, negative = cytotoxicity: at the top concentration
Method in brief: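 Compounds are pinned in dose-response onto KB-8-5-11 cells (500 cells/well, colchicine-free medium) and left 72 h at 37 degree C. CellTiter-Glo luminescence then yields AC50 values.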
% is set by controls: 0 for no effect and ±100 for the full control effect.

Question: Which “activity change, negative = cytotoxicity” value does the source give for `CCC(C)C(N)C(=O)NCCN1CCOCC1` (stereo unspecified) here?
Answer: 0.0236%

Question: With `COC(=O)[C@]1(C)CCC[C@@]2(C)C(=O)CC[C@H]3C(=O)C=C(CC[C@@H]21)C3O` (stereo partly specified) as the compound, how does the “activity change, negative = cytotoxicity” value read?
Answer: 9.87%

Question: Which “outcome” value does the source give for `Nc1c(-c2ccccc2)nc(Cl)c2c(O)n[nH]c(=O)c12` here?
Answer: inactive

Question: For `CC1=C2CC(O)(C(C)(C)O)C(O[C@@H]3O[C@H](CO)[C@@H](O)[C@H](O)[C@H]3O)CC(C)C2CC1=O` (stereo partly specified), which “outcome” value is on record?
Answer: inactive [at 17.3 µM]

Question: For `O=C(O)c1ccnc(-c2cc(C(=O)NCCc3ccccc3)ccn2)c1`, which “activity change, negative = cytotoxicity” value is on record?
Answer: 3.94%

Question: With `C=CCC/C=C/C#CCCCCCCCC[C@H]1C(=O)O[C@H](C)[C@@H]1O` as the compound, how does the “activity change, negative = cytotoxicity” value read?
Answer: 5.98%

Question: Which “activity change, negative = cytotoxicity” value does the source give for `CC(NC(=O)c1ccccc1N)C(=O)O` (stereo unspecified) here?
Answer: 5.71%

Question: For `N#Cc1cc(-c2n[nH]c(-c3ccncc3)n2)ccn1`, which “activity change, negative = cytotoxicity” value is on record?
Answer: 9.84%

Question: Which “activity change, negative = cytotoxicity” value does the source give for `C=C(CCO)C(=O)OCC1OCC(OC(=O)C(=C)CCO[C@@H]2O[C@H](CO)[C@@H](O)[C@H](O)[C@H]2O)C(O)C1O` (stereo partly specified) here?
Answer: 2.76% [at 17.3 µM]

Question: Which “activity change, negative = cytotoxicity” value does the source give for `CC1=CCC2C(C)(C)CCCC2(C)C1CC12OC1C(O)C(CO)=CC2O` (stereo unspecified) here?
Answer: 8.9%

Question: For `CC1=CC[C@@]2(C)CC[C@@](O)(C(C)C)[C@@H]2[C@@H](O)C1`, which “activity change, negative = cytotoxicity” value is on record?
Answer: 4.04%

Question: With `CC(C)=C1CC2[C@](C)(CC[C@@H](OC(=O)C3(C)OC3C)[C@@]2(C)O)CC1=O` (stereo partly specified) as the compound, how does the “outcome” value read?
Answer: inactive

Question: Which “activity change, negative = cytotoxicity” value does the source give for `COc1ccc(/C=C/C(=O)N2CCCC2)cc1` here?
Answer: -1.93%

Question: Which “activity change, negative = cytotoxicity” value does the source give for `CC(O)C1CCC2C3CCC4CC(OC5OC(C(=O)O)C(O)C(O)C5O)CCC4(C)C3CCC12C` (stereo unspecified) here?
Answer: -6.91%

Question: With `COc1ccc(NC(=O)c2ccc(-c3ccc(C(N)=O)cc3C)cc2)cc1N1CCN(C)CC1` as the compound, how does the “outcome” value read?
Answer: inactive

Question: For `Oc1ccc(CC2NCCc3cc(O)c(O)cc32)cc1` (stereo unspecified), which “outcome” value is on record?
Answer: inactive
